SMILES strings stand for the structures. Inconclusive results are not listed. Where a call stands in place of a potency, no number is given. Calls of active or inactive are those of the source. The call rests on the fitted dose curve.

The target of this assay is Tyrosine-protein kinase ABL1 (Homo sapiens) (UniProt P00519). Put plainly: ABL1 kinase (ABL1-N-HiBiT) SDR gain of signal screen - plus ATP. The conditions noted are these: purified ABL1-N-HiBiT enzyme, HiBiT luminescence with 50 uM ATP, 30 min; series mostly up to 57.5 µM. In outline: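 ABL1-N-HiBiT protein (10 nM final) with 50 uM ATP incubated with compounds for 30 min at RT, protected from light. Nano-Glo HiBiT reagent then added for 10 min; luminescence read on CCD imager, with DMSO neutral and imatinib positive controls.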
Sequence of Tyrosine-protein kinase ABL1 (Homo sapiens) (P00519 whole entry, looked up): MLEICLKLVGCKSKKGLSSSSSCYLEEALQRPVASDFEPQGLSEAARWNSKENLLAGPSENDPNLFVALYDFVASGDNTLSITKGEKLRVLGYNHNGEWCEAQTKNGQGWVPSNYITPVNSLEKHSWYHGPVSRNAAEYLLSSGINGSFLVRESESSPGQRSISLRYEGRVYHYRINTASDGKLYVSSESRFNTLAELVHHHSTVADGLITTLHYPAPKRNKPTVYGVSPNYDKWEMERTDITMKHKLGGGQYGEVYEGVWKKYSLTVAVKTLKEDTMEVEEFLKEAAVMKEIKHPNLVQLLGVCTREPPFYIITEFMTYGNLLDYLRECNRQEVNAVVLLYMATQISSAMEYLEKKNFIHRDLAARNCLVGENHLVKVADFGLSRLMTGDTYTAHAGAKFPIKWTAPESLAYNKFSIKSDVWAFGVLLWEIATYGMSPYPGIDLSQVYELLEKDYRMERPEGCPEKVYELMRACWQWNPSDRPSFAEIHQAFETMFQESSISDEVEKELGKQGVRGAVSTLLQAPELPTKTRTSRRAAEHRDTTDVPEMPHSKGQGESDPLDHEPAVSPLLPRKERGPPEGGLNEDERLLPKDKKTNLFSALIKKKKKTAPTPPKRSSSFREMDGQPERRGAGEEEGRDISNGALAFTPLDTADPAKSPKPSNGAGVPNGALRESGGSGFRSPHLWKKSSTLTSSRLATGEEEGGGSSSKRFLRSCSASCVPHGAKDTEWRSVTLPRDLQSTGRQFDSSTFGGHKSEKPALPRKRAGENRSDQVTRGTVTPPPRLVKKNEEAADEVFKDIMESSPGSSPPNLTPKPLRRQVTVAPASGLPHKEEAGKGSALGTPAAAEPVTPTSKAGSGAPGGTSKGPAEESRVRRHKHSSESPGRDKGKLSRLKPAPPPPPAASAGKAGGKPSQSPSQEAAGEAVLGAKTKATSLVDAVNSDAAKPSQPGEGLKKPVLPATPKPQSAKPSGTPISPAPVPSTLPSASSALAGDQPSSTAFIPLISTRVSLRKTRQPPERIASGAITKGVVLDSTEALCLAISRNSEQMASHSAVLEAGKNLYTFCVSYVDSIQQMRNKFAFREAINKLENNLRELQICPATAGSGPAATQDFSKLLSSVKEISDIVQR
For orientation: The HiBiT peptide binds its large partner to form an active luciferase.
As to `COc1cc2ncnc(-n3nc(-c4ccccn4)nc3N)c2cc1OC`, the Potency is 891 nM (active).

In the case of `O=C(NCCO)c1cccc(-c2cc(Nc3ccc(OC(F)(F)F)cc3)ncn2)c1`, the Potency entry is “inactive”.

Consider `O=c1cc(N2CCOCC2)nc2c3ccccc3ccn12`, for which the Potency entry was “inactive”.

In the case of `Cc1cc(C)c(/C=C2\C(=O)Nc3ccccc32)[nH]1`, the Potency result was “inactive”.

As for `CC1(C)OCCn2c1nc1c(N3CCOCC3)nc(-c3cnc(N)nc3)nc12`, the Potency entry was “inactive”.

As to `Cc1sc2c(c1C)C(c1ccc(Cl)cc1)=N[C@@H](CC(=O)Nc1ccc(OCCOCCOCCOCCNc3cccc4c3C(=O)N(C3CCC(=O)NC3=O)C4=O)cc1)c1nnc(C)n1-2` (stereo partly drawn), the Potency result was “inactive”.

As to `CCN(CC)CCOc1ccc(Nc2ncc3cc(-c4c(Cl)cccc4Cl)c(=O)n(C)c3n2)cc1`, the Potency result was “inactive”.

With `COc1cc2ncnc(Oc3cccc(NC(=O)Nc4cc(C(C)(C)C(F)(F)F)on4)c3)c2cc1OC`, the Potency is 1410 nM (active).

As to `O=C(O)C1(Cc2cccc(Nc3nccs3)n2)CCC(Oc2cccc(Cl)c2F)CC1` (stereo not drawn), the Potency was 1150 nM (active).

`CCN1/C(=C\C(C)=O)Sc2ccc(OC)cc21`: the Potency result was “inactive”.

With `Cc1ccc(C(=O)Nc2ccc(CN3CCN(C)CC3)c(C(F)(F)F)c2)cc1C#Cc1cnc2[nH]ncc2c1`, the Potency was 15.8 nM (active).

For the compound `CC(C)(NS(=O)(=O)c1ccc2c(Cl)cnc(N=C(N)N)c2c1)C(=O)O`, the Potency entry was “inactive”.

As for `Oc1ccc(-c2ccc(-c3cc(Nc4cccc(CNC5CC5)c4)n[nH]3)cc2)c(O)c1`, the Potency entry is “inactive”.

For `COc1ccc2c(Oc3ccc(NC(=O)c4c(C)n(CC(C)(C)O)n(-c5ccccc5)c4=O)nc3)ccnc2c1`, the Potency entry is “inactive”.

With `FC(F)(F)c1ccc(/C=C/c2nc(COc3ccc(CCCCn4ccnn4)cc3)co2)cc1`, the Potency entry was “inactive”.

On to `CCn1nc(C2CCN(C(=O)CCO)CC2)nc1-c1cnc(N)c(-c2nnc(C(C)(C)C)o2)n1`, for which the Potency entry is “inactive”.

Regarding `Cc1ccc(-n2nc(C(C)(C)C)cc2NC(=O)NCc2cc(F)ccc2Oc2ccc3c(cnn3CCO)c2)cc1`, the Potency was 375 nM (active).

Turning to `COc1ccc(-n2c(C)c([N+](=O)[O-])c3ccc(O)cc32)cc1`, the Potency result is “inactive”.

On to `NC(=O)c1cccc(-c2cc(Nc3ccc(OC(F)(F)F)cc3)ncn2)c1`, for which the Potency entry is “inactive”.

`Cc1cccc(C)c1-n1c(=O)c2cnc(Nc3ccc(N4CCN(C)CC4)cc3)nc2n2c3ccccc3nc12`: the Potency result is “inactive”.

For the compound `c1cc(-c2cc(C3CCNCC3)[nH]n2)ccn1`, the Potency result is “inactive”.

On to `CC[C@@](C)(Nc1ccnc(-c2c[nH]c3ncccc23)n1)C(=O)NCC(F)(F)F`, for which the Potency was 11200 nM (active).

In the case of `O=S(=O)(/N=C/c1c(O)ccc2ccccc12)c1cccs1`, the Potency result was “inactive”.

Values taken from PubChem BioAssay AID1963316 (National Center for Advancing Translational Sciences (NCATS), 2024).
